# According to PMC8384837, “Expanding the binding specificity for RNA recognition by a PUF domain”:
# What was measured:
# Experiment in all cases: yeast three-hybrid, YBZ-1, SC-Leu-His + 0.5 mM 3-AT, 4 days
# Conditions in all cases: tags: N-Gal4 AD-HA kept; label: inside an RPR1-promoter hybrid RNA with tandem MS2 sites; ssRNA
# [1] = target: PUM1 PUF domain R5-GQK (Homo sapiens, UniProt Q14671 828-1176, C1007G;R1008Q;Q1011K)
# Procedure, shortened: (§1)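 Pumilio-1 PUF domain libraries, randomized at the three base-contacting residues of each repeat, were co-expressed with matching RNA elements from a centromeric plasmid in strain YBZ-1, which carries a LexA–MS2 coat fusion and a HIS3 reporter. Transformants grew for four days on SC-Leu (input) or on SC-Leu-His + 0.5 mM 3-AT (selection), and the repeat regions were PCR-amplified and Illumina-sequenced. The interaction score is the log change in variant frequency from input to selection. That logarithm is base 2, with a pseudocount of 1 where a variant was absent.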
# [2] = target: PUM1 PUF domain R3-CRS (Homo sapiens, UniProt Q14671 828-1176, Q939S)
# Procedure, shortened: as §1
# [3] = target: PUM1 PUF domain R3-YPR (Homo sapiens, UniProt Q14671 828-1176, C935Y;R936P;Q939R)
# Procedure, shortened: as §1
# [4] = target: PUM1 PUF domain R1-KRG (Homo sapiens, UniProt Q14671 828-1176, S863K;Q867G)
# Procedure, shortened: as §1
# [5] = target: PUM1 PUF domain R1-RNR (Homo sapiens, UniProt Q14671 828-1176, S863R;R864N;Q867R)
# Procedure, shortened: as §1
# [6] = target: PUM1 PUF domain R4-ARV (Homo sapiens, UniProt Q14671 828-1176, N971A;H972R;Q975V)
# Procedure, shortened: as §1
# [7] = target: PUM1 PUF domain R1-QRK (Homo sapiens, UniProt Q14671 828-1176, S863Q;Q867K)
# Procedure, shortened: as §1
# [8] = target: PUM1 PUF domain R8-AWR (Homo sapiens, UniProt Q14671 828-1176, N1122A;Y1123W;Q1126R)
# Procedure, shortened: as §1
# [9] = target: PUM1 PUF domain R5-NPE (Homo sapiens, UniProt Q14671 828-1176, C1007N;R1008P;Q1011E)
# Procedure, shortened: as §1
# [10] = target: PUM1 PUF domain R4-DHM (Homo sapiens, UniProt Q14671 828-1176, N971D;Q975M)
# Procedure, shortened: as §1
# [11] = target: PUM1 PUF domain R3-GCF (Homo sapiens, UniProt Q14671 828-1176, C935G;R936C;Q939F)
# Procedure, shortened: as §1
# [12] = target: PUM1 PUF domain R3-TGQ (Homo sapiens, UniProt Q14671 828-1176, C935T;R936G)
# Procedure, shortened: as §1
# [13] = target: PUM1 PUF domain R3-EWT (Homo sapiens, UniProt Q14671 828-1176, C935E;R936W;Q939T)
# Procedure, shortened: as §1
# [14] = target: PUM1 PUF domain R3-PHE (Homo sapiens, UniProt Q14671 828-1176, C935P;R936H;Q939E)
# Procedure, shortened: as §1
# [15] = target: PUM1 PUF domain R5-ELW (Homo sapiens, UniProt Q14671 828-1176, C1007E;R1008L;Q1011W)
# Procedure, shortened: as §1
# [16] = target: PUM1 PUF domain R2-LLL (Homo sapiens, UniProt Q14671 828-1176, N899L;Y900L;Q903L)
# Procedure, shortened: as §1
# [17] = target: PUM1 PUF domain R7-QGR (Homo sapiens, UniProt Q14671 828-1176, S1079Q;N1080G;E1083R)
# Procedure, shortened: as §1
# [18] = target: PUM1 PUF domain R5-RNP (Homo sapiens, UniProt Q14671 828-1176, C1007R;R1008N;Q1011P)
# Procedure, shortened: as §1
# [19] = target: PUM1 PUF domain R5-KPM (Homo sapiens, UniProt Q14671 828-1176, C1007K;R1008P;Q1011M)
# Procedure, shortened: as §1
# [20] = target: PUM1 PUF domain R5-NLS (Homo sapiens, UniProt Q14671 828-1176, C1007N;R1008L;Q1011S)
# Procedure, shortened: as §1
# Sequence of PUM1 PUF domain R3-CRS (Q14671 828-1176 Q939S): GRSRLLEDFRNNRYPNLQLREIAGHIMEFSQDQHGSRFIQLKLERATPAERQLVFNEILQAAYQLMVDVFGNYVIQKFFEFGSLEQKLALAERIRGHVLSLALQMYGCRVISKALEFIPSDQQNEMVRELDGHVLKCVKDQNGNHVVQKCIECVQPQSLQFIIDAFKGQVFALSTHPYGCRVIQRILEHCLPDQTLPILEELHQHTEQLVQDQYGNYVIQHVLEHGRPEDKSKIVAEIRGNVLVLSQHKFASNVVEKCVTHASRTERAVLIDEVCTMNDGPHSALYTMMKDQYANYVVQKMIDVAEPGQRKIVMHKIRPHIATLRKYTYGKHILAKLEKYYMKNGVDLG
# Sequence of PUM1 PUF domain R1-KRG (Q14671 828-1176 S863K/Q867G): as the sequence (Q14671 828-1176 Q939S) above, with S36K, Q40G, S112Q counted along it
# Sequence of PUM1 PUF domain R3-YPR (Q14671 828-1176 C935Y/R936P/Q939R): as the sequence (Q14671 828-1176 Q939S) above, with C108Y, R109P, S112R counted along it
# Sequence of PUM1 PUF domain R8-AWR (Q14671 828-1176 N1122A/Y1123W/Q1126R): as the sequence (Q14671 828-1176 Q939S) above, with S112Q, N295A, Y296W, Q299R counted along it
# Sequence of PUM1 PUF domain R4-ARV (Q14671 828-1176 N971A/H972R/Q975V): as the sequence (Q14671 828-1176 Q939S) above, with S112Q, N144A, H145R, Q148V counted along it
# Sequence of PUM1 PUF domain R5-GQK (Q14671 828-1176 C1007G/R1008Q/Q1011K): as the sequence (Q14671 828-1176 Q939S) above, with S112Q, C180G, R181Q, Q184K counted along it
# Sequence of PUM1 PUF domain R1-RNR (Q14671 828-1176 S863R/R864N/Q867R): as the sequence (Q14671 828-1176 Q939S) above, with S36R, R37N, Q40R, S112Q counted along it
# Sequence of PUM1 PUF domain R3-EWT (Q14671 828-1176 C935E/R936W/Q939T): as the sequence (Q14671 828-1176 Q939S) above, with C108E, R109W, S112T counted along it
# Sequence of PUM1 PUF domain R5-NLS (Q14671 828-1176 C1007N/R1008L/Q1011S): as the sequence (Q14671 828-1176 Q939S) above, with S112Q, C180N, R181L, Q184S counted along it
# Sequence of PUM1 PUF domain R5-NPE (Q14671 828-1176 C1007N/R1008P/Q1011E): as the sequence (Q14671 828-1176 Q939S) above, with S112Q, C180N, R181P, Q184E counted along it
# Sequence of PUM1 PUF domain R4-DHM (Q14671 828-1176 N971D/Q975M): as the sequence (Q14671 828-1176 Q939S) above, with S112Q, N144D, Q148M counted along it
# Sequence of PUM1 PUF domain R2-LLL (Q14671 828-1176 N899L/Y900L/Q903L): as the sequence (Q14671 828-1176 Q939S) above, with N72L, Y73L, Q76L, S112Q counted along it
# Sequence of PUM1 PUF domain R3-TGQ (Q14671 828-1176 C935T/R936G): as the sequence (Q14671 828-1176 Q939S) above, with C108T, R109G, S112Q counted along it
# Sequence of PUM1 PUF domain R1-QRK (Q14671 828-1176 S863Q/Q867K): as the sequence (Q14671 828-1176 Q939S) above, with S36Q, Q40K, S112Q counted along it
# Sequence of PUM1 PUF domain R3-PHE (Q14671 828-1176 C935P/R936H/Q939E): as the sequence (Q14671 828-1176 Q939S) above, with C108P, R109H, S112E counted along it
# Sequence of PUM1 PUF domain R3-GCF (Q14671 828-1176 C935G/R936C/Q939F): as the sequence (Q14671 828-1176 Q939S) above, with C108G, R109C, S112F counted along it
# Sequence of PUM1 PUF domain R5-KPM (Q14671 828-1176 C1007K/R1008P/Q1011M): as the sequence (Q14671 828-1176 Q939S) above, with S112Q, C180K, R181P, Q184M counted along it
# Sequence of PUM1 PUF domain R7-QGR (Q14671 828-1176 S1079Q/N1080G/E1083R): as the sequence (Q14671 828-1176 Q939S) above, with S112Q, S252Q, N253G, E256R counted along it
# Sequence of PUM1 PUF domain R5-RNP (Q14671 828-1176 C1007R/R1008N/Q1011P): as the sequence (Q14671 828-1176 Q939S) above, with S112Q, C180R, R181N, Q184P counted along it
# Sequence of PUM1 PUF domain R5-ELW (Q14671 828-1176 C1007E/R1008L/Q1011W): as the sequence (Q14671 828-1176 Q939S) above, with S112Q, C180E, R181L, Q184W counted along it
sequence,measurement,setting,value
GGCUAGAACUAGUGGAUCCCCCGGCGCCCGGCGGCUCGAGCCCGGGUAAGUGUCAAUAGUCUGCAUGCCGCCGGGCGCCAUGCCUGCAGGUCGACUCUAGAAAACAUG,binding signal,[1],2.24 log2 enrichment (interaction score)
GGCUAGAACUAGUGGAUCCCCCGGCGCCCGGCGGCUCGAGCCCGGGUAAGUGUAAUUAGUCUGCAUGCCGCCGGGCGCCAUGCCUGCAGGUCGACUCUAGAAAACAUG,binding signal,[2],0.43 log2 enrichment (interaction score)
same,binding signal,[3],0.67 log2 enrichment (interaction score)
GGCUAGAACUAGUGGAUCCCCCGGCGCCCGGCGGCUCGAGCCCGGGUAAGUGUAAAUUGUCUGCAUGCCGCCGGGCGCCAUGCCUGCAGGUCGACUCUAGAAAACAUG,binding signal,[4],1.23 log2 enrichment (interaction score)
same,binding signal,[5],4.23 log2 enrichment (interaction score)
GGCUAGAACUAGUGGAUCCCCCGGCGCCCGGCGGCUCGAGCCCGGGUAAGUGUACAUAGUCUGCAUGCCGCCGGGCGCCAUGCCUGCAGGUCGACUCUAGAAAACAUG,binding signal,[6],0.8 log2 enrichment (interaction score)
GGCUAGAACUAGUGGAUCCCCCGGCGCCCGGCGGCUCGAGCCCGGGUAAGUGUAAAUCGUCUGCAUGCCGCCGGGCGCCAUGCCUGCAGGUCGACUCUAGAAAACAUG,binding signal,[4],2.86 log2 enrichment (interaction score)
same,binding signal,[7],4.66 log2 enrichment (interaction score)
same,binding signal,[5],4.17 log2 enrichment (interaction score)
GGCUAGAACUAGUGGAUCCCCCGGCGCCCGGCGGCUCGAGCCCGGGUAAGCGUAAAUAGUCUGCAUGCCGCCGGGCGCCAUGCCUGCAGGUCGACUCUAGAAAACAUG,binding signal,[8],4.57 log2 enrichment (interaction score)
GGCUAGAACUAGUGGAUCCCCCGGCGCCCGGCGGCUCGAGCCCGGGUAAGUGUGAAUAGUCUGCAUGCCGCCGGGCGCCAUGCCUGCAGGUCGACUCUAGAAAACAUG,binding signal,[9],4.36 log2 enrichment (interaction score)
GGCUAGAACUAGUGGAUCCCCCGGCGCCCGGCGGCUCGAGCCCGGGUAAGUGUAAAUAGUCUGCAUGCCGCCGGGCGCCAUGCCUGCAGGUCGACUCUAGAAAACAUG,binding signal,[2],3.28 log2 enrichment (interaction score)
same,binding signal,[10],5.71 log2 enrichment (interaction score)
same,binding signal,[11],3.59 log2 enrichment (interaction score)
same,binding signal,[12],4.55 log2 enrichment (interaction score)
same,binding signal,[8],4.49 log2 enrichment (interaction score)
same,binding signal,[13],4.31 log2 enrichment (interaction score)
same,binding signal,[6],4.56 log2 enrichment (interaction score)
same,binding signal,[14],4.47 log2 enrichment (interaction score)
same,binding signal,[1],2.37 log2 enrichment (interaction score)
same,binding signal,[15],2.28 log2 enrichment (interaction score)
GGCUAGAACUAGUGGAUCCCCCGGCGCCCGGCGGCUCGAGCCCGGGUAAGUGUAAAGAGUCUGCAUGCCGCCGGGCGCCAUGCCUGCAGGUCGACUCUAGAAAACAUG,binding signal,[16],3.06 log2 enrichment (interaction score)
GGCUAGAACUAGUGGAUCCCCCGGCGCCCGGCGGCUCGAGCCCGGGUAAGUUUAAAUAGUCUGCAUGCCGCCGGGCGCCAUGCCUGCAGGUCGACUCUAGAAAACAUG,binding signal,[17],2.75 log2 enrichment (interaction score)
GGCUAGAACUAGUGGAUCCCCCGGCGCCCGGCGGCUCGAGCCCGGGUAAGUGUUAAUAGUCUGCAUGCCGCCGGGCGCCAUGCCUGCAGGUCGACUCUAGAAAACAUG,binding signal,[18],2.93 log2 enrichment (interaction score)
same,binding signal,[19],3.06 log2 enrichment (interaction score)
same,binding signal,[20],6.48 log2 enrichment (interaction score)
GGCUAGAACUAGUGGAUCCCCCGGCGCCCGGCGGCUCGAGCCCGGGUAAGUGUAAGUAGUCUGCAUGCCGCCGGGCGCCAUGCCUGCAGGUCGACUCUAGAAAACAUG,binding signal,[2],2.6 log2 enrichment (interaction score)
same,binding signal,[3],3.45 log2 enrichment (interaction score)
same,binding signal,[13],4.76 log2 enrichment (interaction score)
